According to PubChem BioAssay (NCI):
The panel holds about 83,000 compounds, 20% with a hit somewhere; the sample as a whole holds those more often.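 Cells were grown in 96-well plates and exposed to the test compound at a single concentration for 48 hours; results are reported as percent growth, with values below 10 considered active.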 Unmarked numbers belong to inactive results. The source made the active and inactive calls.

The compounds below were run on U251 CNS (assay: NCI-60 one-dose screen, 48 h (100 = growth as untreated, 0 = no growth, -100 = all killed)). Settings: 10 µM unless noted.

Row | Structure (SMILES) | growth
1 | CN1CCN(c2ccc(-c3ccc4ncc(C#N)c(Nc5ccc(F)c(Cl)c5)c4c3)cc2)CC1 | 50%
2 | CNc1ccc(Nc2cccc(C)c2)c2c1C(=O)c1ccccc1C2=O | 95.4%
3 | O=C(Nc1ccc(Cl)cc1F)c1ccccc1O | 34.6%
4 | O=C1CCC(C(=O)NCCNCCNC(=O)C2CCC(=O)N2)N1 (stereo not drawn) | 97.7%
5 | CC/C=C\C[C@@H](O)C/C=C1/C(=O)C=C[C@H]1C/C=C\CCCC(=O)OC | 8.72% (active)
6 | Cc1ccc(C(=O)NN2C(=O)CSC2c2cccc([N+](=O)[O-])c2)cn1 (stereo not drawn) | 95.6%
7 | CNCCCNc1nc2ccccc2c2c(=O)c3cc(OC)ccc3sc12 | 48.3%
8 | COc1ccc(-c2[nH]c3ccc(OC)cc3c2/C=C(\C#N)S(=O)(=O)c2ccccc2)cc1 | 24.8%
9 | N[C@@H](Cc1ccccc1)[C@@H](O)C(=O)NCc1ccc(F)cc1 | 104%
10 | COc1cc(CCC[P+](c2ccccc2)(c2ccccc2)c2ccccc2)c(OC)c(OC)c1OC | 77.7%
11 | O=C(Nc1ccc(OS(=O)(=O)c2ccc(F)cc2)cc1)c1ccc(Cl)cc1 | 100%
12 | CC(=O)OC[C@H]1OC(Sc2sc(C(=O)c3ccc(Br)cc3)c(N)c2-c2nc3ccccc3s2)[C@H](OC(C)=O)[C@@H](OC(C)=O)[C@H]1OC(C)=O (stereo partly drawn) | 96.2%
13 | CCOc1c(B(O)O)cccc1-c1nc2ccc3[nH]ncc3c2c2c1CCCC2 | 75.4%
14 | Cc1ccc(-c2nc3c(c(-c4ccccc4)nn3-c3ccccc3)c(-c3ccc(O)cc3)c2C#N)cc1 | 41.6%
15 | C/C(=C\C(=O)c1ccc(Cl)cc1)c1ccc(Cl)cc1 | 100%
16 | CCC12CCC[N+]3([O-])CCC4(C(=Nc5ccccc54)C(O)(C(=O)OC)C1)C23 (stereo not drawn) | 108%
17 | CCN1C(=O)N(CC)C2Nn3c(s/c(=C4\C(=O)N(CCC(C)C)c5ccccc54)c3=O)=NC21 (stereo not drawn) | 87.7%
18 | S=c1nc(-c2ccccc2)oc(=NC2CCCCC2)n1C1CCCCC1 | 18.8%
19 | NC[C@@H]1O[C@H](O[C@@H]2[C@@H](CO)OC(O[C@@H]3[C@@H](O)[C@H](N)C[C@H](N)[C@H]3OC3O[C@H](CN)[C@@H](O)[C@H](O)[C@H]3N)[C@@H]2O)[C@H](N)[C@@H](O)[C@@H]1O (stereo partly drawn) | 102%

Row | Structure (SMILES) | growth
20 | Cc1cc(=O)oc2cc(OC(=O)N3CCN(C)CC3)ccc12 | 107%
21 | C=CCc1cc(C)ccc1NC(C(=O)NCC(=O)OC)c1ccccc1 (stereo not drawn) | 97.8%
22 | COc1ccc(OC)c(/C=C/C(=O)N/N=C/c2ccccc2)c1 | 43.5%
23 | COc1ccc(/C=N/Nc2cc(=O)[nH]c3ccc(Cl)cc23)cc1 | 28.9%
24 | CCOC(=O)c1[nH]c(C)c(C(=O)OCc2ccccc2C#N)c1C | 50.9%
25 | COc1cc(Nc2nc(NCCN)nc3cc[nH]c(=O)c23)cc(OC)c1 | 85.8%
26 | COc1cc(/C=C/c2c(C(C)=O)c(C)nc3ccccc23)cc(OC)c1OC | 39%
27 | Cc1nc2ccccc2c(/C=C/c2ccc(Cl)cc2)c1C(=O)/C=C/c1ccc(C(F)(F)F)cc1 | -84.5% (active)
28 | O=C(N/N=C/[C@H](O)[C@H](O)[C@H](O)CO)c1ccc(NC(=O)c2cccnc2)cc1 | 105%
29 | COc1cccc(-c2nc(-c3ccc(NC(=O)c4ccccc4)cc3)[nH]c2-c2ccnc(Br)c2)c1 | 30.7%
30 | CCCCn1c(=O)c(-c2cc(-c3ccc(Cl)cc3)nc(-c3ccc(Cl)cc3)c2)cc2cc(Cl)ccc21 | 105%
31 | O=S(=O)(NCCCNc1cc(-c2c(-c3cccc(O)c3)nc3sccn23)ccn1)c1cccc2ccccc12 | 46.2%
32 | COc1cccc2c(=O)c3c(sc12)c(N1CCNCC1)nc1ccccc13 | 12.2%
33 | COc1cc(-c2nc3sccn3c2-c2ccnc(NCCCNS(=O)(=O)c3ccc(F)cc3)n2)ccc1F | 91.4%
34 | CCCCC[C@H](O)C/C=C1/C(=O)C=C[C@@H]1C/C=C\CCCC(=O)O | 43.8%
35 | CCCCCCN1C(=O)/C(=c2\sc3n(c2=O)C2C(NN=3)N(CC)C(=O)N2CC)c2ccccc21 (stereo not drawn) | -21.3% (active)
36 | COc1cccc2c(=O)c3c(sc12)c(NCCCN)nc1ccccc13 | 39.5%
37 | COc1ccc2c(c1)c(-c1nn3cc(-c4cccs4)nc3s1)cn2C | 65.9%
38 | CCOC(=O)Nc1ccc(-c2nc(-c3cccc(OC)c3)c(-c3ccnc(Br)c3)[nH]2)cc1 | 39%
